High-throughput results: PubChem BioAssay, The Scripps Research Institute Molecular Screening Center
Sampled rows, rich in hits. Any-hit rate of the full collection: about 4.1%.
DAX1 inh-1 = inhibitors of human orphan nuclear receptor DAX1 (NR0B1). HEK293 Gal4-DAX1 luciferase reporter, luminescence. inhibition, % at 6.75 µM. 340,000 tested, 0.99% active. AID 504766;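 active means inhibition above the mean over all tested compounds plus 3 SD, cut at about 4.2% in these data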;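 further: inhibition shows as a rise in luminescence from relieved DAX1 repression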
Target sequence (P51843 207-470 limits assumed): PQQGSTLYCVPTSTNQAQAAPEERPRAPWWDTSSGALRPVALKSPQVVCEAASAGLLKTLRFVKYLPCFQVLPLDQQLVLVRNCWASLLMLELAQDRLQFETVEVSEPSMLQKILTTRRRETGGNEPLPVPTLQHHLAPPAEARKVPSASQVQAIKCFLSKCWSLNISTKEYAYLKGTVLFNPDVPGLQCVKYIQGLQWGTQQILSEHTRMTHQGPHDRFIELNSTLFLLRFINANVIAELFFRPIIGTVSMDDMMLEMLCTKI
hcDAF12 agonist = H. contortus DAF-12 activation, primary screen | HEK293 hcDAF-12 lit1-tk-luc reporter, luminescence; 0% DMSO, 100% Δ7-dafachronic acid | activation, % at 6.8 µM | 370,000 tested, 1.4% active | AID 652067;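 active means activation above the mean of all tested compounds plus 3 SD, cut at about 5.5% in these data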
ssDAF-12 act = activates DAF-12 receptor from parasite S. stercoralis | HEK293 ssDAF-12/GRIP1 lit1-tk-luc reporter, luminescence; % of 3 µM dafachronic acid response | activation, % at 6.8 µM | 370,000 tested, 1% active | AID 652126;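 active means activation above the mean over all tested compounds plus 3 SD, cut at about 0.9% in these data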
DAX1 inh-2 = blocks DAX1 repression of SF-1 activated StAR promoter. HEK293T StAR-luciferase reporter, SF-1/DAX-1 repression relief. inhibition, % at 6.8 µM. 370,000 tested, 1.1% active. AID 652010;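 active means inhibition above the mean over all tested compounds plus 3 SD, cut at about 3.6% in these data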;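 further: higher inhibition means more luminescence from relief of DAX-1 repression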
hgDAF12 agonist = agonists of H. glycines DAF-12 nuclear receptor; HEK293 GAL4-hgDAF12 UAS-luciferase reporter, agonist luminescence; normalized to butyrate control; activation, % at 6.8 µM; 370,000 tested, 1.8% active;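 active means activation above a cutoff set at the mean of all screened compounds plus 3 SD, cut at about 10% in these data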
Large screens that a line does not name were inactive.

CSc1nc(N)nc2c1ncn2CC(=O)NCc1ccccc1	ssDAF-12 act 0.9
CC(=O)Nc1ccc(S(=O)(=O)N2CCN(c3ccccn3)CC2)cc1	none
Cc1cc(-c2n[nH]c(=S)o2)c(C)n1-c1ccccc1	DAX1 inh-2 4.0 (no result: DAX1 inh-1)
CCCCSc1nnc2c(n1)[nH]c1ccccc12	none
Brc1cccc(-c2nc3c4ccccc4ccn3c2Cc2ccsc2)c1	ssDAF-12 act 1.8 (no result: DAX1 inh-1)
O=C(Nc1ccc(F)cc1F)c1ccc2c(c1)OCCO2	hgDAF12 agonist 13
CC(=O)N1CCC(=NNC(=O)c2cc3ccccc3cc2O)CC1	none
CS(=O)(=O)Cc1cccc(C(=O)NC2CCSc3ccccc32)c1 (configuration not stated)	none
Cc1nc(SCC(=O)NC(=O)NCCC(C)C)c2c(-c3cccs3)csc2n1	ssDAF-12 act 2.1
N#Cc1c(N)[nH]c(C(=O)c2ccccc2)c1-c1ccc(Br)cc1	none (no result: DAX1 inh-1)
Cc1cc(C)n(-c2nnc3c4ccccc4n(C)c3n2)n1	hgDAF12 agonist 11
COc1cccc(CNC(=O)C2Cc3cc(S(=O)(=O)N4CCCC4)ccc3N2C(C)=O)c1OC (configuration not stated)	none
CC(C)(C)NC(=O)CSc1nnc(-c2ccccn2)n1-c1ccccc1	DAX1 inh-1 4.4
C/C(=N\Nc1nc2c(s1)CCCC2)c1ccc(Cl)cc1	hcDAF12 agonist 6.3
COc1ccc(/C(C)=N/NC(=O)CN(c2ccc(OC)cc2)S(=O)(=O)c2ccccc2)cc1	DAX1 inh-1 4.4
COc1ccc2[nH]cc(/C=C/C(=O)c3ccccc3)c2c1	hgDAF12 agonist 11
Cc1ccc(S(=O)(=O)N2CCOCC2)cc1NC(=O)COC(=O)Cc1cccs1	none
CSCCC(NC(=O)c1cccc([N+](=O)[O-])c1)c1nc2ccccc2[nH]1 (configuration not stated)	none
COc1ccc(NC(=O)c2cccc(N3C(=O)C4C5C=CC(C6CC56)C4C3=O)c2)cc1 (configuration not stated)	none
COC(=O)[C@]12C[C@H](CC(=O)NCCC(C)C)C(=O)N(CCc3ccc(OC)c(OC)c3)C1=C[C@H](C1CCCC1)O[C@@H]2C	none (no result: DAX1 inh-1)
COc1cc(CCCN2CCNC[C@@H]2Cc2ccc(O)cc2)cc(OC)c1OC	ssDAF-12 act 1.0
CC(C)c1ccc(/C=N/NC(=O)c2c(Cl)cnn2C)cc1	hgDAF12 agonist 13
Cc1ccc(CNC(=O)CCc2ccc(S(=O)(=O)NC3CCCCC3)cc2)cc1	hcDAF12 agonist 5.8
COc1ccc(C(=O)O/N=C(\N)c2ccccn2)c(OC)c1	none
CCCCc1nc2cc(C(=O)N3CCC[C@H]3CO)ccc2o1	none
N#CCC[C@H]1CC[C@]2(CCCN(C(=O)c3ccco3)C2)O1	none (no result: DAX1 inh-1)
O=C1NC[C@@H](CCCCN2CCN(CCC3CCCCC3)C(=O)C2=O)N(CCC2CCCCC2)C1=O	none (no result: DAX1 inh-1)
Cc1sc(NC(=O)c2ccc(F)cc2)c(CN2CCCCCC2)c1C	hgDAF12 agonist 11
Cc1ccccc1-c1nnc(-c2ccccc2C)o1	hgDAF12 agonist 11.3
Cc1cc2nc(-c3ccc(SCC(=O)Nc4ccc(S(=O)(=O)N5CCCC5)cc4)nc3)[nH]c2cc1C	DAX1 inh-2 3.7
O=C(N/N=C/c1ccc(OC(=O)c2ccccc2Br)cc1)c1ccccn1	DAX1 inh-2 5.8
Oc1c(Cl)cccc1C=Nc1cc(C(F)(F)F)ccc1N1CCCC1	none
COC(=O)[C@]12C[C@H](CC(=O)NCCc3ccccc3OC)C(=O)N(Cc3cccc4ccccc34)C1=C[C@H](C(C)C)O[C@@H]2C1CC1	none (no result: DAX1 inh-1)
O=C(Nc1ccc2c(c1)OCCO2)c1ccc(Br)o1	hgDAF12 agonist 12
Cc1ccc2c(CN3CCC(C)CC3)cc(=O)oc2c1C	none
CCS(=O)(=O)Nc1ccc2c(c1)C(=O)N(C)[C@@H]1CC[C@H](CC(=O)N3CCCCC3)O[C@H]1CO2	none (no result: DAX1 inh-1)
COc1ccc(/C=C2\SC(=O)N(CC(=O)NN3CCN(C)CC3)C2=O)cc1OC	DAX1 inh-1 4.7
CN(c1ccc([N+](=O)[O-])cc1C(N)=O)C1CCCCC1	none
N#C/C(=C/c1ccc(Br)s1)C(=O)NCCc1c[nH]c2ccccc12	hcDAF12 agonist 6.0
C[C@@H](C(=O)Nc1nccs1)N1C(=O)C2CC=CCC2C1=O (some centres not stated)	DAX1 inh-1 4.8
COc1cc(NC(=O)CN2C(=O)NC(CC(C)C)C2=O)cc(OC)c1OC (configuration not stated)	none
CCOC(=O)/C=C1/N(C)c2ccccc2C1(C)C	DAX1 inh-1 6.1
COc1ccc(N2CCN(CCCNC(=O)Cc3ccc(C(F)(F)F)cc3)CC2)cc1	none (no result: DAX1 inh-1)
CC(=O)Cn1nnc2sc(-c3ccccc3)cc2c1=O	hgDAF12 agonist 12.8
C(=C\c1ccccc1)/CN1CCN(C(c2nnnn2Cc2ccccc2)C2CC2)CC1 (configuration not stated)	none (no result: DAX1 inh-1)
Cc1cc(C)c2cc(C(=O)N3CCC(C(=O)c4ccc(F)cc4)CC3)[nH]c2c1	none
Cc1ccc(C(=O)CSc2nc(O)cc(=O)[nH]2)cc1C	none
CCN(C[C@H]1N[C@@](CC)(C(=O)OC)[C@H]2C(=O)N(C)C(=O)[C@@H]12)C(=O)c1ccc(C(C)(C)C)cc1	none
Cc1ccc(OCC(=O)N/N=C\c2cn(Cc3ccccc3)c3ccccc23)cc1C	ssDAF-12 act 1.0
CCOc1c(Cl)cc(/C=C/C(=O)N(CC)CC(=O)Nc2ccc(NC(C)=O)cc2)cc1OC	none
CCCc1ccc(C(=O)CN2C(=O)C(=O)N(C3CCCC3)C2=O)cc1	none
Cn1c(Cc2cccs2)nnc1SCC(=O)Nc1ccc(OCc2ccccc2)cc1	none (no result: DAX1 inh-1)
C=CCSc1nncn1/N=C/c1ccc(OC)cc1	DAX1 inh-1 4.9, hgDAF12 agonist 11.2
O=C(COC(=O)COc1ccccc1[N+](=O)[O-])Nc1ccccc1Br	none
C[C@H]1[C@H](NC(=O)c2cccc(Cl)c2)CC[C@@]23CCCN2C(=O)CCC[C@@H]13	none (no result: DAX1 inh-1, DAX1 inh-2)
Cc1ccc(-c2nnc(/C=C/c3ccccc3)o2)cc1	hgDAF12 agonist 10.8
O=C(CC(O)CCc1ccccc1)c1ccc(O)cc1 (configuration not stated)	DAX1 inh-1 8.4
Cc1ccc2c(c1)c(N=Nc1ccc([N+](=O)[O-])cc1)c(O)n2C	hcDAF12 agonist 6.0
Cc1cccc(NC(=O)[C@@H]2CCCN2C2=NS(=O)(=O)c3ccccc32)c1C	DAX1 inh-1 4.4
Clc1ccc(-c2nc(-c3ccncc3)no2)c(Cl)c1	DAX1 inh-1 4.9
COC(=O)C1C(=O)c2c([nH]c(C(=O)OCC3CCCO3)c2C)CC1C (configuration not stated)	DAX1 inh-1 5.8
COc1cccc(-c2cnc3cccnn23)c1	hgDAF12 agonist 11.5 (no result: DAX1 inh-1)
N#C/C(=C/c1ccc(-c2ccccc2[N+](=O)[O-])o1)C(N)=O	none
CC(c1ccncn1)N(C)C(=O)c1ccc2oc(Cc3ccccc3)nc2c1 (configuration not stated)	none
CN(C(=O)c1cccc(NC(=O)Cc2ccc(NC(=O)C3CCN(C(=O)C4CCCC4)CC3)cc2)c1)C1CCCC1	none
COc1ccc(-n2cnc3sc(-c4ccccc4)cc3c2=O)cc1	DAX1 inh-1 5.0
CN1CCCC(C)(C(=O)Nc2ccc(-n3cccc3)cc2)C1 (configuration not stated)	none (no result: DAX1 inh-1)
